Where “and” joins values, the source holds several entries; their conditions need not be identical. Identical values can stand only once. Results filed as inconclusive are left out. A call without a number means that no potency is given here. Values without a mark were called inactive. Calls of active or inactive are those of the source. Calls follow the shape of the dose curve; as a rule, active = well fitted activation curve with a large enough effect in the signal ratio in the repeat runs (not every such curve was filed as active); inconclusive = weak or mixed curves, or effect the other way; inactive = no such curve, though single readings can be large or run the other way; the % refers to the signal ratio.
Assay: qHTS assay for small molecule agonists of the antioxidant response element (ARE) signaling pathway (AID 743202)
Settings: HepG2 ARE-bla reporter, beta-lactamase FRET, 16 h; series mostly up to 73.3 µM; activation: at the top concentration
Excerpt: U.S. Tox21 Program National Center for Advancing Translational Sciences [NCATS] NIH Chemical Genomics Center [NCGC] U.S. Environmental Protection Agency [EPA] National Institutes of Environmental Health Sciences [NIEHS] National Toxicology Program [NTP] U.S. Food and Drug Administration [FDA] Tox21 Assay Overview: Oxidative stress has been implicated in the pathogenesis of a variety of diseases ranging from cancer to neurodegeneration. The antioxidant response element (ARE) signaling pathway plays an important role in the amelioration of oxidative stress. The CellSensor ARE-bla HepG2 cell line (Invitrogen) can be used for analyzing the Nrf2/antioxidant response signaling pathway. Nrf2 (NF-E2-related factor 2) and Nrf1 are transcription factors that bind to AREs and activate these genes. The CellSensor ARE-bla Hep G2 cell line contains a beta-lactamase reporter gene under control of the Antioxidant Response Element (ARE) stably integrated into HepG2 cells. The activation of the report gene under culture conditions can be detected by fluorescence intensity. This cell line has been used to screen the Tox21 10K compound library to identify agonists that induce oxidative stress.
Tox21 Assay Protocol Summary: The ARE-bla cells were dispensed at 2,000 cells/5 ul/well in 1536-well black wall/clear bottom plates using a Multidrop dispenser. After the assay plates were incubated at a 37 C/5% CO2 incubator for 5 hours, 23 nL of compounds dissolved in DMSO, positive controls or DMSO only was transferred to the assay plate by a pin tool. The plates were incubated at 37 C for 16 hours. After 1 uL of LiveBLAzer B/G FRET substrate was added using a Flying Reagent Dispenser, the plates were incubated at room temperature for 2 hours, and fluorescence intensity was measured by an Envision plate reader.
Potency is read from the fitted curve at half-maximal effect.

Row | Structure (SMILES) | activation | Potency
1 | c1ccc(-c2ccccc2)cc1 | -10.3% [at 94.8 µM] | 
2 | C[C@]12CC[C@H]3[C@@H](CC[C@@]45O[C@@H]4C(O)=C(C#N)C[C@]35C)[C@@H]1CC[C@@H]2O |  | 30.6 µM (active) and 23.7 µM (active)
3 | CCOP(OCC)OCC | -2.66% | 
4 | COC(=O)c1ccccc1N |  | inactive
5 | CCC[CH2][Sn]([Cl])([Cl])[Cl] |  | 1.1 µM (active) and 2.43 µM (active)
6 | NCCc1ccc(O)cc1 |  | inactive
7 | Cn1cc(-c2ccccc2)c(=O)c(-c2cccc(C(F)(F)F)c2)c1 |  | inactive
8 | COC(=O)c1ccccc1C(=O)OC |  | inactive
9 | COc1ccc2c3c1O[C@H]1[C@@H](O)C=C[C@H]4[C@@H](C2)N(C)CC[C@@]341 |  | 26.9 µM (active)
10 | C=CCO | -16.8% [at 94.8 µM] | 
11 | O=S(=O)(c1ccc(O)cc1)c1ccc(O)cc1 |  | inactive
12 | ClCc1cccnc1 | -0.0755% | 
13 | COC(=O)NS(=O)(=O)c1ccc(N)cc1 |  | inactive
14 | CC(Br)C(=O)O (stereo not given) | -7.56% [at 94.8 µM] | 
15 | O=NN1CCCC1 |  | inactive
16 | Nc1ccccc1C(=O)O |  | inactive
17 | O=c1n(Cl)c(=O)n(Cl)c(=O)n1Cl |  | inactive
18 | Nc1ccc(Cc2ccc(N)cc2)cc1 | 12.8% | 
19 | O=c1[nH]c2ccccc2c(=O)o1 |  | inactive
20 | C1CC2OC2CC1C1CO1 (stereo not given) | 3.4% | 

Row | Structure (SMILES) | activation | Potency
21 | Clc1cccc(Cl)c1Cl | -10.5% | 
22 | O=NN1CCCCCCC1 |  | inactive
23 | c1ccc(OP(Oc2ccccc2)Oc2ccccc2)cc1 |  | inactive
24 | CCC12COCN1COC2 | -0.477% | 
25 | Oc1ccccc1Cl |  | inactive
26 | CN=C=S | -7.84% [at 94.8 µM] | 
27 | CC(C)(C)OOC(=O)c1ccccc1 |  | inactive
28 | Cc1ccc(N)cc1Cl | -7.61% | 
29 | COCCl |  | inactive
30 | c1ccc2c(c1)oc1ccccc12 |  | inactive
31 | CCC[N+](=O)[O-] |  | inactive
32 | OCCN(CCO)CCO |  | inactive
33 | CC(C)C1(C)N=C(c2nc3ccccc3cc2C(=O)O)NC1=O (stereo not given) |  | inactive
34 | CCCCN(CCCC)SN(C)C(=O)Oc1cccc2c1OC(C)(C)C2 |  | inactive
35 | CCCCCCCCCl |  | inactive
36 | O=c1ccc(=O)[nH][nH]1 | 7.27% | 
37 | CCOP(=S)(OCC)Oc1cnc2ccccc2n1 |  | inactive
38 | O=[N+]([O-])c1ccccc1 |  | inactive
39 | CON(C)C(=O)Nc1ccc(Cl)c(Cl)c1 | 2.55% | 
40 | Cc1ccc(N)cc1N |  | inactive
